# Test results published in PubChem BioAssay (NCI).
# This is part of a sample that, as a whole, favours compounds with a hit. Of some 83,000 tested, about 20% had one in any assay.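 Testing used 96-well plates and a 48-hour single-concentration exposure. Example: -40 means 40% of the starting cells died.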 A number with no mark means an inactive call. Activity calls are given as the source filed them. The calls were made as follows: active = growth percent below 10; inactive = the rest.
# Test system: HL-60(TB) leukemia
# Experiment: NCI-60 one-dose screen, 48 h (100 = growth as untreated, 0 = no growth, -100 = all killed)
# Details: 10 µM unless noted
row,SMILES,growth
1,COc1cc2nc(-c3cccc4cccnc34)nc(NC3CCN(Cc4ccccc4)CC3)c2cc1OC,-63.4% (active)
2,CCn1c(SCC(=O)Nc2cc(C(F)(F)F)ccc2Cl)nc2ccccc2c1=O,19.3%
3,CC1(n2nnnc2N2CCCN(c3ncccc3N)CC2)CCC1,102%
4,CCC(=O)Oc1cc(Cl)c(Cl)cc1Cl,106%
5,C/C(=N\O)c1ccc(NC(=O)CSc2nnc(-c3cc(-c4ccc(S(C)(=O)=O)cc4)nc4ccccc34)n2-c2ccccc2)cc1,84%
6,CCc1ccc(CCC(=O)Nc2ncc(Cc3cc(Cl)ccc3Cl)s2)o1,-44.5% (active)
7,O=C1Nc2ccc(F)cc2/C1=C\c1nc(-c2ccccc2F)n2ccccc12,120%
8,O=C(Nc1cccc(Cn2c(=O)[nH]c3ccc(Oc4ncccn4)cc3c2=O)c1)c1cccc(F)c1,89.9%
9,COc1ccc(OC)c(N(CCN2C(=O)c3ccccc3C2=O)C(=O)CCl)c1,-63.3% (active)
10,O=C1CCC(C(=O)NCCNCCNC(=O)C2CCC(=O)N2)N1 (stereo not given),89.2%
11,COc1ccc(NC(=O)CSc2nnc(-c3cc(-c4ccccc4)nc4ccccc34)n2-c2ccccc2)cc1,105%
12,CC(C)(C)NCCC(O)c1cc(C(F)(F)F)nc2c(C(F)(F)F)cccc12 (stereo not given),73.5%
13,C#CCOCC1CN(C)C(=O)O1 (stereo not given),89.4%
14,O=c1c2cccc(F)c2sc2c(NCCCNCCO)nc3ccccc3c12,-6.55% (active)
15,COc1cc([C@@H](CCO)C[C@H](C)c2ccc3ccccc3c2)cc(OC)c1OC,6.14% (active)
16,CC(=O)O[C@H]1CC[C@]2(C)[C@H]3CC=C4[C@@H]5CC(C)(C)CC[C@]5(C(=O)OCC(COC(=O)C(Cl)Cl)(COC(=O)C(Cl)Cl)NC(=O)C(Cl)Cl)CC[C@@]4(C)[C@]3(C)CC[C@H]2C1(C)C,33.1%
17,C#CCOc1c(OC)cc(C(=O)/C(C)=C/c2cccc(N=[N+]=[N-])c2)cc1OC,1.17% (active)
18,CS(=O)(=O)c1ccc(-c2cc3c(oc2=O)-c2ccccc2OC3O)cc1 (stereo not given),93.5%
19,O=C(Nc1ccc(-n2cc(-c3ccncc3)c(-c3ccc(Cl)c(O)c3)n2)cc1)Nc1cc(C(F)(F)F)cc(C(F)(F)F)c1,2.94% (active)
20,Oc1ccc(C#CCOc2ccccc2)cc1CNCCN(Cc1ccccn1)Cc1ccccn1,-13.6% (active)

row,SMILES,growth
1,CCCc1cc(=O)oc2c3c(c4c(c12)OC(C)(C)CC4)OC(C)[C@H](C)[C@@H]3O (stereo not given in full),109%
2,COc1ccccc1-c1ccc2nc(NC(=O)Nc3cc(C(F)(F)F)cc(C(F)(F)F)c3)sc2c1,-34.5% (active)
3,CC(C)CSc1nc(-c2ccc(F)cc2)c(C#N)c(N2CCCCC2)n1,101%
4,Cc1nc2sc(C(=O)Nc3ccccc3Cl)c(N)c2cc1C(C)O (stereo not given),58.8%
5,CC(C)(C)OC(=O)N1CCN(CCn2cc(C(F)(F)F)c3c(Cl)ncnc32)CC1,16.4%
6,C[C@@H]1CC2C3CCC4=CC(=O)C=C[C@]4(C)[C@@]3(Cl)[C@@H](O)C[C@]2(C)[C@@]1(OC(=O)c1ccco1)C(=O)CCl (stereo not given in full),78.2%
7,Cc1cc(C)c2nc(Nc3nc(C)c(C)c(=O)[nH]3)nc(C)c2c1,-10.2% (active)
8,Cc1ccc(N=NC2C(=O)N(c3ccc(Cl)cc3)N(c3ccc(Cl)cc3)C2=O)cc1,103%
9,C=CN(C(=O)N1CCN(c2cc3c(cc2F)c(=O)c(C(=O)O)cn3C2CC2)CC1)c1nc(-c2ccc(OC)cc2)cs1,-22.9% (active)
10,COc1ccc(-c2n[nH]nc2-c2cc3ccccc3s2)cc1O,2.49% (active)
11,COc1ccc(C2CC(c3ccc(OC)cc3OC)=NN2c2ccc(S(N)(=O)=O)cc2)cc1 (stereo not given),61.2%
12,Cc1ccc(C)c2c1C(O)(C#Cc1ccccc1)c1ccccc1C2(O)C#Cc1ccccc1 (stereo not given),35.6%
13,COc1ccc(-c2cn3c(C(=O)Nc4ccccc4Cl)c(-c4ccccc4)c4c3n2CCCC4)cc1,83.4%
14,COc1cc(/C=N/N(C)C)ccc1O,86.5%
15,Cn1cccc1/C=C1\C(=O)Nc2ccccc21,103%
16,CN1CCN(Cc2ccc(NC(=O)c3[nH]ncc3Nc3ccnc4ccnn34)cc2)CC1,45.5%
17,O=C(O[C@@H]1Cc2c(O)cc(O)cc2O[C@@H]1c1cc(O)c(O)c(O)c1)c1cc(O)c2c(c1)OCO2,91.1%
18,O=C(Nc1ccc(-n2ccc3c(NC(=O)c4ccccc4)nccc32)cc1)Nc1ccc(Cl)c(Cl)c1,-16.4% (active)
19,COc1cc(C(=O)/C=C/c2c(Cl)nc3sccn23)cc(OC)c1OC,52.2%
20,CN=S(=O)(NC(=O)c1ccc(Cl)cc1Cl)c1ccc(Br)s1 (stereo not given),108%
